# Screening data deposited in PubChem BioAssay by National Center for Advancing Translational Sciences (NCATS).
# Only some compounds are listed: those with a hit (about 19% of all), similar ones and a draw of the others.
# HT1080 IDH1KD tx: kills HT-1080 cells with IDH1 knockdown; AID 686971; 2% of 360,000 active; HT-1080 IDH1 knockdown viability, ATP luminescence, 48 h; Potency, µM (highest dose often 46.1 µM), without a hit: at the highest dose activity, negative = toxicity, actives largely listed as cytotoxic;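 further: potency means the concentration at half of the fitted maximal effect; 0% = DMSO wells and -100% = cell-free medium wells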
#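 Knockdown cells (IDH1KD HT-1080) received compounds 2 h after plating at 750 cells/well and were kept 48 h at 37 °C in 5% FBS RPMI. A CellTiter-Glo luminescence read gave % activity for curve fitting.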
# HT1080NT lethal: kills 2HG-producing HT-1080-NT fibrosarcoma cells; AID 686970; HT-1080-NT fibrosarcoma viability, CellTiter-Glo ATP luminescence, 48 h; 1.6% of 360,000 active; Potency, µM (titrated, usually from 46.1 µM), for inactives: top-dose activity, negative = less viability, hits mostly cytotoxic;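 further: NT is the 2HG producing partner of a matched IDH1 knockdown line; potency means the concentration at half of the fitted maximal effect; 0% = DMSO-treated cells and -100% = media-only wells without cells; nearly all actives have a fitted effect of over 55% in size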
#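 HT-1080-NT; 750 cells/well; 5% FBS RPMI; 48 h compound, 37 degrees C; CellTiter-Glo luminescence; curve fitting and curve-class assignment.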
# DT40 TDP1 no CPT: qHTS for Inhibitors of human tyrosyl-DNA phosphodiesterase 1 (TDP1): qHTS in cells in absence of CPT. Potency, µM (highest dose often 46.2 µM), for inactives: top-dose activity change, negative = growth inhibition, most hits filed as inhibitors. 15% of 420,000 active. DT40 Tdp1-/- hTDP1 cells, no CPT, ATP luminescence, 48 h. AID 686978, 2013; further: potency means the concentration at half of the fitted maximal effect; nearly all actives have a fitted effect of over 55% in size
#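 A cellular qHTS used chicken DT40 cells lacking endogenous Tdp1 but carrying stably transfected human TDP1. Compounds were applied without camptothecin, and cell growth kinetics were judged by ATP-dependent luminescence after ≥48 hr.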
# IL-1B inflam inh: blocks inflammasome-driven IL-1 beta release. THP-1 LPS/ATP IL-1B secretion, AlphaLISA, 16 h; stronger effect = lower value. activity change, % at 57.5 µM. 4.7% of 360,000 active. AID 743279; in the data active means activity change below about -50%; inconclusive means mostly about -30% to -49%
#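 Secreted IL-1B measured by AlphaLISA bead assay after 16 h compound exposure of THP-1 cells; compounds (final up to 57.5 uM) added 1 h before LPS (250 ng/mL) and ATP (1.25 mM) stimulation; lower signal means less secretion.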
# ELG1 repair inh: inhibitors of ELG1-dependent DNA repair in HEK293T cells. Potency, µM (top dose mostly 46.1 µM), without a hit: top-dose activity change, negative = inhibition, usual class: inhibitors. 2.3% of 330,000 active. AID 504467. HEK293T ELG1-luciferase reporter, luminescence, 16 h; DNA damage induced by 5-fluorouridine; further: potency means the concentration at half of the fitted maximal effect; nearly all actives have a fitted effect of over 55% in size
#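 Step one: seed 2,000 cells per well. Step two: pin-transfer compound or DMSO alongside 5-fluorouridine. Step three: incubate 16 hr, 37 °C, 5% CO2. Step four: add ONE-Glo, wait 30 min, read luminescence.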
# DT40 TDP1 CPT: DT40-hTDP1 cell growth loss with CPT; chicken DT40 Tdp1-/-;hTDP1 cells + 20 nM CPT, ATP luminescence, 48 h; Potency, µM (doses to about 46.2 µM), inactives show top-dose activity change, negative = growth inhibition, most hits filed as inhibitors; 12% of 420,000 active; further: potency means the concentration at half of the fitted maximal effect; nearly all actives have a fitted effect of over 55% in size
#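 Cell growth measured by CellTiter-Glo luminescence after a minimum 48 h, 37 C compound exposure with 20 nM CPT in Tdp1-knockout DT40 cells stably expressing hTDP1, seeded 400/well; qHTS titration format.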
# * = called active by the depositor; ? = inconclusive; . = no result shown. Unless noted, the call rests on the fitted dose curve; in most records, active means well fitted curve in the direction sought with a large enough effect; inconclusive means small, poorly fitted or top-dose-only effect, or another doubt; inactive means no such curve, though single readings can be large; an effect the other way counts as inactive or inconclusive. Unless noted, on the % scale 0 is the no-effect control and ±100 the full control effect.
SMILES,HT1080 IDH1KD tx,HT1080NT lethal,DT40 TDP1 no CPT,IL-1B inflam inh,ELG1 repair inh,DT40 TDP1 CPT
O=C(NCCCN1CCCC1=O)c1cccc(S(=O)(=O)N2CCCCC2)c1,9%,9%,11%,-12,11%,18%
COc1cccc(CN(C)C(=O)Cc2ccc(OC)c(S(=O)(=O)N3CCOCC3)c2)c1,3%,1%,-30%,-6,?,-19%
O=C(NC1CCCCC1)c1cc(S(=O)(=O)N2CCCCC2)ccc1N1CCOCC1,0%,0%,-24%,10,9%,-17%
CN(C)S(=O)(=O)c1cccc(NC(=O)c2ccc(S(=O)(=O)N3CCCCC3)cc2)c1,-6%,-9%,?,2,?,?
Cc1ccc(CNS(=O)(=O)c2ccc3c(c2)n(C)c(=O)n3C)cc1,-17%,2%,?,6,8.2µM*,?
CCN(c1ccccc1)S(=O)(=O)c1ccc2[nH]cc(C(=O)NCCOC)c(=O)c2c1,-9%,-10%,?,28,?,?
CC(=O)c1c(C)oc2ccc(N(C(C)=O)S(=O)(=O)c3ccc(Cl)c([N+](=O)[O-])c3)cc12,6.5µM*,?,?,-117*,?,?
CCOc1ccc(N(C)S(=O)(=O)c2ccc3[nH]cc(C(=O)NCCOC)c(=O)c3c2)cc1,-15%,-1%,?,4,?,13µM*
O=C(NCc1ccco1)C1Cc2ccccc2CN1S(=O)(=O)c1ccccc1F (stereo unspecified),6%,11%,?,?,.,18µM*
O=C(O)CNS(=O)(=O)c1ccc(Br)s1,23%,16%,-8%,22,?,-9%
CC1(C)CC(Nc2ccc(C(F)(F)F)cc2[N+](=O)[O-])CC(C)(C)N1,?,-24%,?,-52*,3%,-21%
Cc1csc(NC(=O)Cc2nn(C)c(=O)c3ccccc23)n1,-11%,-8%,8.2µM*,-8,?,10µM*
CC(=O)NCCNc1nc(-c2cccc(NS(C)(=O)=O)c2)nc2ccccc12,.,.,-26%,.,.,?
COc1ccc(CNC(=O)c2ccc(-c3ccccc3)cc2)cc1,20%,25%,-7%,1,?,-12%
O=S1(=O)CC(N2CCC(c3ccccc3)CC2)CN1Cc1ccccc1 (stereo unspecified),2%,-3%,?,-1,.,?
CN(Cc1ccc(Cl)cc1)C(c1cc2ccccc2o1)c1nnnn1C(C)(C)C (stereo unspecified),?,-18%,?,0,.,?
CCOC(=O)c1c(C)nc2sc3c(=O)n(-c4ccc(OC)cc4)nnc3c2c1-c1ccc(OC)cc1,7%,12%,?,10,?,?
O=C(NC1CCCCCC1)C1CCN(S(=O)(=O)c2c(Cl)cccc2Cl)CC1,-2%,10%,23µM*,0,?,23µM*
COc1ccc(COn2nnc3ccc(S(=O)(=O)N4CCOCC4)cc32)cc1F,-5%,-8%,-23%,-12,20%,-28%
COc1ccc(S(=O)(=O)N2CCCCCC2)cc1N(C)S(=O)(=O)c1ccc(Cl)cc1,-10%,?,18µM*,-28,?,16µM*
COCCSc1ccccc1C(=O)Nc1ccc([N+](=O)[O-])cc1OC,-2%,0%,23µM*,-2,?,?
Clc1ccc(C(Cn2ccnc2)OCc2c(Cl)cccc2Cl)c(Cl)c1 (stereo unspecified),?,16µM*,?,0,1%,?
Cc1cc(C(=O)NCCCN(C)C)c2ccccc2n1,1%,1%,3%,3,16%,-3%
Cc1cc(=O)n2nc(N3CCCC(C(=O)NCCc4ccccc4)C3)sc2n1 (stereo unspecified),2%,-2%,-24%,-5,-16%,-42%
CCCNC(=O)N1[C@H](c2cccs2)[C@@H](C)C(=O)[C@@H](C)[C@@H]1c1cccs1,.,.,?,.,.,-27%
SMILES,HT1080 IDH1KD tx,HT1080NT lethal,DT40 TDP1 no CPT,IL-1B inflam inh,ELG1 repair inh,DT40 TDP1 CPT
O=[N+]([O-])c1cccc(S(=O)(=O)Nc2cccc(-c3ccc(N4CCOCC4)nn3)c2)c1,-2%,-3%,-22%,-3,?,-13%
COc1ccc(NC(=O)COc2cccc3c2OC(C)(C)C3)c(OC)c1,-27%,-5%,16µM*,8,6%,?
CN(C)S(=O)(=O)c1cccc(NC(=S)N/N=C/c2ccco2)c1,8%,5%,5.8µM*,7,-6%,4.6µM*
Cn1cc(-c2nc3cnc(Oc4cccc(Cl)c4)nc3n(C3CC3)c2=O)c2ccccc21,.,.,2%,.,.,-122%
CCN(CC)CCNC(=O)c1ccc2c(c1)sc1nc(-c3ccc(F)cc3)cn12,.,.,3.3µM*,.,.,5.8µM*
Cc1cc(Nc2cccc(F)c2)nc(NCc2ccccc2)n1,?,?,5.8µM*,-102*,-3%,4.1µM*
COc1cc(C2Nc3cccc4cccc(c34)N2)ccc1OC(C)=O,12%,-5%,16µM*,0,-2%,16µM*
c1cncc(CSc2ccc(-c3ccc4c(c3)OCO4)nn2)c1,?,-23%,16µM*,-51*,?,?
Cc1cc(C(C)(C)C)cc(C)c1COC(=O)c1cccnc1,?,?,?,77,-25%,-12%
COc1ccc2cc(C(=O)C3CCCN(C(=O)c4cnn(C(C)C)c4)C3)ccc2c1 (stereo unspecified),-2%,2%,?,14,10%,26µM*
COC(=O)C[C@@H]1OC[C@H](C(C)C)N1S(=O)(=O)c1ccc(C)cc1,15%,26%,?,21,.,-18%
Cc1cccc(/C=C2/Sc3ccc(C(=O)NCCN4CCCC4)cc3NC2=O)c1,-4%,8%,23µM*,?,0%,?
COc1ccc(-c2cc(CNC(=O)CCl)on2)cc1,?,?,?,-92*,?,?
CN(c1ccccc1)S(=O)(=O)c1cccc(NC(=O)c2nn(C)c(=O)c3ccccc23)c1,-18%,-17%,?,9,18µM*,?
COc1cccc(-n2nnnc2SCC(=O)NC2CCCCC2)c1,7%,0%,?,-4,10%,0%
